About 79,000 compounds went through this panel and 15% of them were active in at least one assay; those are over-represented in the sample as a whole. Values without a mark were called inactive. Activity calls are given as the source filed them. Rule as the data show it: active = growth inhibition above about 70%; inactive = the rest.
Assay: NCI Yeast Anticancer Drug Screen. Data for the rad50EPP+ strain (AID 151);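 also: 0% = growth of vehicle-treated control cultures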
Conditions: S. cerevisiae rad50 mutant strain, hits give high values
Method: Growth inhibition of yeast strains with defined genetic alterations is measured as a screen for potential anti-cancer activity. Selected strains with alterations in DNA damage repair or cell cycle control were exposed to compounds and growth inhibition was measured relative to vehicle treated controls. The strain used in this assay is rad50EPP+

Compound	growth inhibition (at 1.2 µM) [%]	growth inhibition (at 3.7 µM) [%]	growth inhibition (at 11.0 µM) [%]	growth inhibition (at 33.0 µM) [%]	growth inhibition (at 100.0 µM)
CC(=O)Oc1ccc(C(=O)c2ccccc2)c(O)c1	14	20	19	47	85% (active)
CC1=CC2C(C(C)C)CC1C1C(=O)OC(=O)C21 (stereo not given)	-8	-20	10	33	49%
CCOC(=O)c1csc(Br)n1	-2	4	-2	0	-4%
COc1ccc(S(=O)(=O)N/N=C\c2cc([N+](=O)[O-])cc(I)c2O)c(OC)c1OC	-5	-6	-5	17	63%
O=C(Nc1ccc2c(c1)Cc1c-2ccc([N+](=O)[O-])c1F)C(F)(F)F	9	0	6	11	20%
CC(=O)OCC1OC(O[C@H]2C=C[C@@H](C(=O)OCc3ccccc3)n3c(=O)n(-c4ccccc4)c(=O)n32)C(OC(C)=O)C(OC(C)=O)C1OC(C)=O (stereo not given in full)	-9	3	2	16	18%
O/N=C/C1c2ccccc2-c2ccccc21	-1	7	9	28	51%
CC(=O)C1=C(O)C2(C)c3c(O)c(C)c(O)c(C(C)=O)c3OC2(Sc2ccccc2)CC1=O (stereo not given)	23	18	30	33	52%

From PubChem BioAssay (NCI)
